Test results taken from PubChem BioAssay (NCI).
“And” between values parts separate entries of the source, which are not always exact repeats. Equal values may be shown once. About 83,000 compounds went through this panel and 20% of them were active in at least one assay; those are over-represented in the sample as a whole.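 For each line, cells grew in 96-well plates with the test compound present at a single concentration for 48 hours.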 Unmarked numbers belong to inactive results. The source made the active and inactive calls. Rule for the calls: active = growth percent below 10; inactive = the rest.

These compounds were tested on MDA-MB-435 melanoma (assay: NCI-60 one-dose screen, 48 h (100 = growth as untreated, 0 = no growth, -100 = all killed)). Settings: 10 µM.

Row | SMILES | growth [%]
1 | CCN(Cc1ccccc1)c1ccc(/C=C2\COc3ccccc3C2=O)cc1 | 95.7
2 | CC(=O)/C=C/c1ccc(OCc2ccc(C(C)(C)C)cc2)cc1 | 78.4
3 | CC(=O)/C=C/c1ccc(N(CCO)Cc2ccc(C(C)(C)C)cc2)cc1 | 80.7
4 | O=C(/C=C/c1cccc(Oc2ccc(Cl)cc2)c1)c1ccccc1 | 94.8
5 | COc1ccc(C(=O)/C=C/c2ccc(OCc3ccc(Cl)cc3)cc2)cc1OC | 90.7
6 | CC(=O)/C=C/c1ccc(N(C)Cc2ccc(C(C)(C)C)cc2)cc1 | 88.5

Same assay, conditions: 10 µM unless noted

Row | SMILES | growth
7 | CCOC(=O)c1ccc(Nc2ncnc3c2cnn3-c2cccc(F)c2)cc1 | 103%
8 | O=S(=O)(O)c1ccc(N=Nc2ccc(N=Nc3cccc4ccccc34)c(S(=O)(=O)O)c2)cc1 | 108%
9 | CC[C@@H]1NC(=O)[C@H]([C@H](O)[C@H](C)C/C=C/c2ccc(CN3C(=O)C(C)=C(C)C3=O)cc2)N(C)C(=O)[C@H](C(C)C)N(C)C(=O)[C@H](CC(C)C)N(C)C(=O)[C@H](CC(C)C)N(C)C(=O)[C@@H](C)NC(=O)[C@H](C)NC(=O)[C@H](CC(C)C)N(C)C(=O)[C@H](C(C)C)NC(=O)[C@H](CC(C)C)N(C)C(=O)CN(C)C1=O | 82.7%
10 | COc1nc(=O)n(C2C=CC(=O)O2)cc1F (stereo unspecified) | 79%
11 | COc1ccc(-c2csc(NC(=O)CN3CCN(CCO)CC3)n2)cc1NS(=O)(=O)c1cccc2c(N(C)C)cccc12 | 57.3%
12 | O=C1/C(=C/c2ccc(-c3cccc(C(F)(F)F)c3)o2)SC(=S)N1CCc1ccc(O)cc1 | 52.6%
13 | BrC1=C(Br)C(Br)(Br)C(Br)=C1Br | 75.6%
14 | OCc1cc(CN2CCCCC2)c(O)c2ncccc12 | 77%
15 | COc1ccc(C2=C(CN)C(O)NC(=NCC(=O)c3ccc4ccccc4c3)N2)cc1 (stereo unspecified) | 103%
16 | N#CSc1c[nH]c2ccc(/C=C/C(=O)/C=C(/C=C/c3ccc4[nH]cc(SC#N)c4c3)OB(F)F)cc12 | -77.4% (active)
17 | COc1ccc(Oc2nc(Nc3ccc(N4CCOCC4)cc3)ncc2NC(=O)c2cc(OC)cc(OC)c2)cc1 | 40.4%
18 | COc1ccc2c(c1)oc1c(C)c3c(c(C)c12)C(=O)N(Nc1ccccc1)C3=O | 104%
19 | COc1ccc(/C=C2/C(=O)N=C3N2NC(c2ccccc2)=CN3c2ccccc2)cc1 | 108%
20 | O=C1/C(=C/c2ccccc2[N+](=O)[O-])Cc2ccccc21 | 28.4% and 36.3%
21 | COc1ccc2c(c1)CCNC21C(=O)Nc2c(Br)cc(Br)cc21 (stereo unspecified) | 101%
22 | O=C(N/N=C/c1ccc(O)cc1O)c1cccc(Nc2ccnc(C(F)(F)F)c2)c1 | 41%
23 | O=C(c1cccc(Br)c1)N1CCN(c2ccnc3cc(Cl)ccc23)CC1 | 90.2%
24 | CCCCCC#CC1OC23CCCCC2C(C#N)(C(=N)O3)C1(C#N)C#N (stereo unspecified) | 92.6%
25 | COc1ccc(-c2c[nH]c(C(=O)O)c2-c2cc(OC)c(OC)c(OC)c2)cc1 | -21.3% (active)
26 | NC(N)=NC(N)=NCCCc1ccco1 | 110%
27 | CN1Cn2c(ccc2C(F)(F)F)C(=O)CS1(=O)=O | 103%
28 | CCCc1cc(C(N)=S)ccn1 | 105%
29 | C#CCn1cnc2cnc(Nc3cccc(NC(=O)CCl)c3)nc21 | -19.6% [6.25 µM] (active)
30 | CC1=C2[C@@H](CC1)[C@]1(C)O[C@@](C3CC3)(C[C@H]1OC(=O)CO)[C@H]2OC(=O)/C=C/c1ccccc1 | 104%
31 | CCCn1nc(C(=O)N2CCCCC2)c2c1CCC(N1CCC(c3ccncc3)CC1)C2 (stereo unspecified) | 102%
32 | Cc1c(O)c(O)cc2c3c(oc12)CC(c1ccc2c(c1)OCO2)CC3=O (stereo unspecified) | 105%
33 | COc1ccc(Nc2nn3c(SCC(=O)c4ccc(C)cc4)nnc3s2)cc1 | 105%
34 | N#Cc1c(-c2cccc(F)c2)cc(-c2cccnc2)[nH]c1=O | 100%
35 | O=[N+]([O-])c1ccc2[nH]c3nccc(NCc4cccc(Cl)c4)c3c2c1 | 77%

Same assay, conditions: 100 µM

Row | SMILES | growth
36 | CCN(Cc1ccccc1)c1ccc(/C=C2\COc3ccccc3C2=O)cc1 | -44.7% (active)
37 | CC(=O)/C=C/c1ccc(OCc2ccc(C(C)(C)C)cc2)cc1 | 39.5%
38 | CC(=O)/C=C/c1ccc(N(CCO)Cc2ccc(C(C)(C)C)cc2)cc1 | -94.4% (active)
39 | O=C(/C=C/c1cccc(Oc2ccc(Cl)cc2)c1)c1ccccc1 | -84.8% (active)
40 | COc1ccc(C(=O)/C=C/c2ccc(OCc3ccc(Cl)cc3)cc2)cc1OC | 43.7%
41 | CC(=O)/C=C/c1ccc(N(C)Cc2ccc(C(C)(C)C)cc2)cc1 | -54.3% (active)
